Measurements reported in PubChem BioAssay (NCI).
“And” between values parts separate entries of the source, which are not always exact repeats. Equal values may be shown once. The panel holds about 83,000 compounds, 20% with a hit somewhere; the sample as a whole holds those more often.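 Compound tested at a single concentration for 48 hours in 96-well plates; a percent growth value below 10 was scored as active.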 The source made the active and inactive calls.

How the values were obtained:
Assay in all cases: NCI-60 one-dose screen, 48 h (100 = growth as untreated, 0 = no growth, -100 = all killed)
[1] = tested on: NCI-H23 lung
[2] = tested on: NCI-H226 lung
[3] = tested on: NCI-H322M lung
[4] = tested on: HOP-62 NSCLC
[5] = tested on: NCI-H460 lung
[6] = tested on: HOP-92 NSCLC
[7] = tested on: NCI-H522 lung
[8] = tested on: A549/ATCC NSCLC
[9] = tested on: 786-0 renal
[10] = tested on: COLO 205 colon
[11] = tested on: DU-145 prostate
[12] = tested on: K-562 leukemia
[13] = tested on: MALME-3M melanoma
[14] = tested on: MDA-MB-231 breast
[15] = tested on: RXF 393 renal
[16] = tested on: SF-268 CNS
[17] = tested on: SF-295 CNS
[18] = tested on: SF-539 CNS
[19] = tested on: UACC-257 melanoma
[20] = tested on: M14 melanoma

Measured: growth

O=S(=O)(Nc1ccc(F)cc1)c1ccc(-c2cnc(C3CC3)o2)cc1
inactive: [1]; 10 µM unless noted 42% | [2]; 10 µM unless noted 63.9% | [3]; 10 µM unless noted 52.8% | [4]; 10 µM unless noted 34.7% | [5]; 10 µM unless noted 15.8% | [6]; 10 µM unless noted 50.5% | [8]; 10 µM unless noted 37.8% | [9]; 10 µM unless noted 38.5% | [10]; 10 µM unless noted 20.2% | [11]; 10 µM unless noted 34% | [12]; 10 µM unless noted 11.9% | [13]; 10 µM unless noted 46% | [14]; 10 µM unless noted 49.7% | [15]; 10 µM unless noted 25.9% | [16]; 10 µM unless noted 45.5% | [17]; 10 µM unless noted 30.2% | [18]; 10 µM unless noted 19.4% | [19]; 10 µM unless noted 43.4% | [20]; 10 µM unless noted 12.2%
active: [7]; 10 µM unless noted 0.0519%

CCCCSc1ccc2nc(-c3ccc(OCCCN=C(N)N)cc3)cn2c1
active: [18]; 10 µM unless noted 9.52%
inactive: [1]; 10 µM unless noted 63.7% | [2]; 10 µM unless noted 72.3% | [3]; 10 µM unless noted 90.7% | [4]; 10 µM unless noted 86.4% | [5]; 10 µM unless noted 43.7% | [6]; 10 µM unless noted 43.1% | [7]; 10 µM unless noted 53.8% | [8]; 10 µM unless noted 83.8% | [9]; 10 µM unless noted 39.4% | [10]; 10 µM unless noted 51.1% | [11]; 10 µM unless noted 73.4% | [12]; 10 µM unless noted 32.9% | [13]; 10 µM unless noted 23.2% | [14]; 10 µM unless noted 51.2% | [15]; 10 µM unless noted 45.6% | [16]; 10 µM unless noted 50.9% | [17]; 10 µM unless noted 52.7% | [19]; 10 µM unless noted 85.7% | [20]; 10 µM unless noted 72.5%

CN(C)c1ccc2nc3ccc(=O)cc-3sc2c1
inactive: [1]; 10 µM unless noted 11.1% and 22% | [2]; 10 µM unless noted 71.8% | [3]; 10 µM unless noted 49.7% and 70% | [4]; 10 µM unless noted 35.5% and 60.7% | [5]; 10 µM unless noted 19% and 34.1% | [6]; 10 µM unless noted 49% and 61% | [9]; 10 µM unless noted 57.1% and 43.7% | [11]; 10 µM unless noted 35.7% and 51.2% | [12]; 10 µM unless noted 20.4% and 23% | [14]; 10 µM unless noted 30.4% and 43% | [15]; 10 µM unless noted 52.2% and 82% | [16]; 10 µM unless noted 52.9% and 63%
-10.8% (active) and 41.5% (inactive): [7]; 10 µM unless noted
active: [10]; 10 µM unless noted -10.2% and 5.66% | [17]; 10 µM unless noted 6.09% and -15.3% | [20]; 10 µM unless noted 9.73% and 7.61%
1.33% (active) and 35.9% (inactive): [8]; 10 µM unless noted
-21.8% (active) and 24.8% (inactive): [19]; 10 µM unless noted
10.3% (inactive) and 1.75% (active): [18]; 10 µM unless noted
1.88% (active) and 22.1% (inactive): [13]; 10 µM unless noted

Nc1nc2ccccc2c2c(=O)c3ccc(Cl)cc3sc12
inactive: [1]; 10 µM unless noted 92% | [2]; 10 µM unless noted 98.9% | [3]; 10 µM unless noted 103% | [4]; 10 µM unless noted 99.1% | [5]; 10 µM unless noted 72.7% | [6]; 10 µM unless noted 84.1% | [7]; 10 µM unless noted 94.3% | [8]; 10 µM unless noted 94.7% | [9]; 10 µM unless noted 99.1% | [10]; 10 µM unless noted 98.4% | [11]; 10 µM unless noted 97.5% | [12]; 10 µM unless noted 90.7% | [13]; 10 µM unless noted 107% | [14]; 10 µM unless noted 91% | [15]; 10 µM unless noted 111% | [16]; 10 µM unless noted 95.2% | [17]; 10 µM unless noted 101% | [18]; 10 µM unless noted 106% | [19]; 10 µM unless noted 105% | [20]; 10 µM unless noted 94.5%

CC(=O)/C=C/c1ccc(OCc2ccc(Cl)cc2)cc1
inactive: [1]; 10 µM 90.9% | [1]; 100 µM 37.1% | [2]; 10 µM 100% | [2]; 100 µM 49.6% | [3]; 10 µM unless noted 52.5% [100 µM] | [4]; 10 µM 110% | [4]; 100 µM 44.9% | [5]; 10 µM 101% | [5]; 100 µM 26.1% | [6]; 10 µM 91.8% | [6]; 100 µM 11% | [7]; 10 µM 90.4% | [8]; 10 µM 75.9% | [8]; 100 µM 34.1% | [9]; 10 µM 88.1% | [9]; 100 µM 51.2% | [10]; 10 µM 122% | [11]; 10 µM 96.6% | [11]; 100 µM 52.9% | [12]; 10 µM 79.1% | [12]; 100 µM 26.1% | [13]; 10 µM 110% | [14]; 10 µM 117% | [15]; 10 µM 105% | [15]; 100 µM 55.5% | [16]; 10 µM 101% | [16]; 100 µM 52.3% | [17]; 10 µM 99.1% | [17]; 100 µM 39.9% | [18]; 10 µM 109% | [18]; 100 µM 44.4% | [19]; 10 µM 86.6% | [20]; 10 µM 98.2% | [20]; 100 µM 36.1%
active: [7]; 100 µM -3.06% | [10]; 100 µM -21.9% | [13]; 100 µM -1.84% | [14]; 100 µM 9.42% | [19]; 100 µM -1.1%

CN(C)CCNc1ncc(F)c(-c2cnc3cc(-c4cnn(C)c4)ccn23)n1
inactive: [1]; 0.005 µM 101% | [1]; 30 µM 56.9% | [2]; 10 µM unless noted 76.5% [30 µM] | [3]; 0.005 µM 95.6% | [3]; 30 µM 44.7% | [4]; 0.005 µM 103% | [4]; 30 µM 60.2% | [5]; 0.005 µM 101% | [5]; 30 µM 15.7% | [6]; 0.005 µM 105% | [6]; 30 µM 61.4% | [7]; 0.005 µM 92.4% | [7]; 30 µM 51.9% | [8]; 0.005 µM 101% | [8]; 30 µM 34.3% | [9]; 0.005 µM 102% | [9]; 30 µM 44.2% | [10]; 10 µM unless noted 25.8% [30 µM] | [11]; 0.005 µM 107% | [11]; 30 µM 27.5% | [12]; 0.005 µM 102% | [12]; 30 µM 41.6% | [13]; 0.005 µM 99.7% | [13]; 30 µM 53.5% | [14]; 0.005 µM 98.4% | [14]; 30 µM 54.3% | [15]; 10 µM unless noted 110% [0.005 µM] | [16]; 0.005 µM 100% | [16]; 30 µM 57.7% | [17]; 0.005 µM 102% | [17]; 30 µM 70.8% | [18]; 0.005 µM 97.2% | [18]; 30 µM 46.3% | [19]; 0.005 µM 100% | [19]; 30 µM 93.5% | [20]; 10 µM unless noted 107% [0.005 µM]
